Compound activity from PubChem.
ATXN2 expr inh: ATXN2 expression inhibition; HEK-293 ATXN2-luciferase reporter, luminescence, 24 h; 0.72% of 360,000 active; AID 1745845; Potency, µM (doses to about 57 µM), for the others: at the highest dose activity change, negative = inhibition, hits mostly inhibitors; also: potency is read from the fitted curve at half-maximal effect; % is scaled to controls: 0 for no effect and ±100 for the full control effect; nearly all actives have a fitted effect of over 55% in size
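ATXN2-luciferase reporter cells (luciferase flanked by upstream and downstream ATXN2 gene portions) were treated 24 h at 37 °C with compounds at up to 57 uM. SteadyGlo luminescence gave expression; GF-AFC fluorescence gave viability.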
D3 ag: D3 dopamine receptor (human) agonism. D3R DiscoveRx beta-arrestin cells, luminescence, 90 min. 0.58% of 410,000 active. P35462. AID 652048. max activation, %; in the data active = max activation above about 30%; also: 0% is about no effect
Target sequence (P35462 whole entry, looked up): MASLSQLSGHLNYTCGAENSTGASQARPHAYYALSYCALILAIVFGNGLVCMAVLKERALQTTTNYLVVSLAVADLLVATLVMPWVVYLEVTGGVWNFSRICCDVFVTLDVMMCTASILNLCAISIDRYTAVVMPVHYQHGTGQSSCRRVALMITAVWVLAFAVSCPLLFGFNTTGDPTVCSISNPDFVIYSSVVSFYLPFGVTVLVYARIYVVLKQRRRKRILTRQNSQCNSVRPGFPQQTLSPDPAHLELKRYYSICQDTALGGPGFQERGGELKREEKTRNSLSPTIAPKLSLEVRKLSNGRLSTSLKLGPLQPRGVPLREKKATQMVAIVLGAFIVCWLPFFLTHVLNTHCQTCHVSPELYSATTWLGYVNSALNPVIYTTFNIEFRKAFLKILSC
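Cells at 1500/well, incubated overnight, then treated with pinned compounds (dopamine as control) for 90 min at 37 degrees C. DiscoveRx reagent added for 30 - 60 minutes at room temperature; luminescence read.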
D3 antag: D3 dopamine receptor (human) antagonism; P35462; D3R cells, DiscoveRx beta-arrestin luminescence, antagonist mode; hits give low values; max response, negative = inhibition, %; 2.5% of 360,000 active; AID 652054; in the data active = max response below about -50%; inconclusive = no clear call, values can overlap the other calls; also: % is scaled to controls: 0 for no effect and ±100 for the full control effect
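Cells plated overnight at 1500 cells/well, then exposed to library compounds with dopamine controls for 90 minutes at 37 degrees C. DiscoveRx reagent added for 30–60 minutes at room temperature; luminescence read, quantitative HTS format.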
IL1B secr inh: blocks inflammasome-driven IL-1 beta release; 4.7% of 360,000 active; AID 743279; activity change, % at 57.5 µM; THP-1 LPS/ATP IL-1B secretion, AlphaLISA, 16 h; hits give low values; in the data active = activity change below about -50%; inconclusive = mostly about -30% to -49%; also: % is scaled to controls: 0 for no effect and ±100 for the full control effect
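Secreted IL-1B measured by AlphaLISA bead assay after 16 h compound exposure of THP-1 cells; compounds (final up to 57.5 uM) added 1 h before LPS (250 ng/mL) and ATP (1.25 mM) stimulation; lower signal means less secretion.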
S2 tox: viability counter-screen for ATXN expression inhibitors. S2 cells (HEK-293 line with an ATXN2-luciferase reporter) viability, CellTiter-Fluor protease fluorescence, 24 h. Potency, µM (doses to about 56.7 µM), usual class: cytotoxic. 0.49% of 400,000 active. AID 651635; also: potency is read from the fitted curve at half-maximal effect; nearly all actives have a fitted effect of over 40% in size
Integrin act MD: integrin-mediated muscular dystrophy alleviation activation; AID 624291; Potency, µM (doses to about 38.3 µM), for inactives: at the highest dose activation, hits mostly activators; alpha7betagal myoblasts, beta-gal FDG fluorescence, 48 h; 0.064% of 350,000 active;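 also: potency is read from the fitted curve at half-maximal effect; 100% = response of the positive control SU9516; nearly all actives have a fitted effect of over 60% in size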
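alpha7betagal+/- myoblasts (passage 13, 250/well) treated 48 h at 37C with compounds at 1:260 dilution of DMSO stock. Lysed, then beta-galactosidase activity read as FDG fluorescence (ex 480/em 540) after 30 min, with pre-read for autofluorescence.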
* = called active by the depositor; i = inactive; u = inconclusive; x = no result given; [ ] = dose if it differs, or a comment. Most compounds without a hit are left out; they make up all but 7% or so of the library. Unless noted, calls follow the shape of the dose curve; as a rule, active = well fitted curve in the direction sought with a large enough effect; inconclusive = small, poorly fitted or top-dose-only effect, or another doubt; inactive = no such curve, though single readings can be large; an effect the other way counts as inactive or inconclusive.

SMILES | ATXN2 expr inh | D3 ag | D3 antag | IL1B secr inh | S2 tox | Integrin act MD
O=S(=O)(NCCc1csc(-c2ccc(F)cc2)n1)c1ccc(Cl)cc1 | 15.8µM* | -16.8 | x | x | u | x
CCOC(=O)C1(CCc2ccccc2)CCN(Cc2ccccn2)CC1 | -16.9% | -16.8 | -18.7 | 0.0 | i | -8.0%
COc1ccc(N2CCN(C(=O)COc3ncnc4ccccc34)CC2)cc1 | -3.9% | 6.8 | -2.3 | 9.5 | i | -10.9%
CCOC(=O)C(C(=O)OCC)c1cc(Br)c2noc3c2c1C(=O)c1ccccc1-3 | 11.2µM* | -18.9 | -101.6* | -88.8* | 20µM* | -55.5%
COc1cccc(/C=N/N2CCN(c3ccncc3S(=O)(=O)N3CCCCC3)CC2)c1 | -4.4% | -5.4 | -1.2 | -11.5 | i | 5.7%
CCCn1cnc2c(Sc3c([N+](=O)[O-])ncn3C)nc(N)nc21 | 7.6% | 3.8 | 15.1 | -54.0* | u | -6.0%
CN(C)CCCN(C(=O)c1cc(Cl)sc1Cl)c1nc2cc3c(cc2s1)OCO3 | -19.1% | -21.0 | u | u | i | u
O=C(O)C1CCN(S(=O)(=O)c2ccc(N3CCCC3C(=O)O)c([N+](=O)[O-])c2)CC1 (centres undefined) | -1.6% | -19.5 | -81.6* | 11.8 | i | 8.3%
CC(C)Cn1cnc2c(Sc3c([N+](=O)[O-])ncn3C)nc(N)nc21 | 2.9% | 5.3 | 13.6 | -101.4* | u | -26.5%
CC(C)NC(=O)c1sc2nc3c(c(-c4cccs4)c2c1N)CN(C)CC3 | -9.5% | -1.1 | -11.6 | -9.0 | i | 3.6%
C/C(=N\NC(=O)c1ccncc1)c1ccc(N(C)C)cc1 | 16.9%[11.3 µM] | 6.1 | 6.3 | 8.3 | i | 1.5%
COc1ccc(C(=O)C2CCN(C(=O)c3ccc(OC)cc3)CC2)cc1 | -21.5% | -3.1 | 7.5 | u | i | -19.2%
CC(C)CN(C(=O)CCCSc1nc2ccccc2[nH]1)c1c(N)n(Cc2ccccc2)c(=O)[nH]c1=O | 1.9% | 0.5 | 13.6 | -102.5* | i | -1.6%
O=C1C(Cc2ccccc2)Nc2ncnc(N3CCN(c4ccccc4)CC3)c2N1Cc1ccccc1 (centres undefined) | -15.1% | -28.6 | -15.0 | -59.2* | u | 16.9%
COc1cccc(N/C(SCc2cccc([N+](=O)[O-])c2)=C(/C#N)C(N)=O)c1 | -22.8% | -15.2 | -8.2 | -101.8* | i | -8.1%
COc1ccc(N2CCN(C(=O)NC(=O)c3ccc(Cl)cc3)CC2)cc1 | -2.8% | -1.2 | 0.9 | -9.5 | i | 4.2%
CCn1c(=O)c([N+](=O)[O-])c(NCC(O)c2ccccc2)c2ccccc21 (centres undefined) | -2.1% | -9.4 | -13.9 | -1.0 | i | 23.0%
Cc1cc(N2CCN(Cc3cn(C)nc3-c3cccc(Cl)c3)CC2)cc(C)n1 | u | 4.4 | -14.2 | -82.0* | u | -69.2%
Cc1ccc(S(=O)(=O)c2nc(-c3ccccc3Cl)oc2N2CCN(C)CC2)cc1 | -16.9% | -17.1 | -54.7* | -66.5* | i | 0.3%
CCCCCCCCCn1cc(C(C)=O)c(=O)[nH]c1=O | 7.5% | 1.4 | 14.2 | 13.0 | i | -23.8%
CCO[C@@H]1OC(C(=O)NCc2ccccc2)=C[C@H](c2cn(C(C)=O)c3ccccc23)[C@H]1CCCO | -7.5% | 66.7* | 8.0 | -53.5* | i | -2.6%
COc1ccc(-n2cc(C(=O)NCCc3cc(OC)ccc3OC)c3ccccc3c2=O)cc1 | x | 5.8 | x | x | x | x
O=C1Nc2ccccc2/C1=C/c1cccnc1 | -12.8% | -3.5 | -13.3 | -65.2* | i | -45.5%
CNC[C@@H](CC1CCCCC1)NC[C@H](CC(C)C)NCCc1cccc(C(F)(F)F)c1 | 14.1µM* | -33.0 | 0.0 | -111.1* | x | -42.9%
O=C(O)CCC(NC(=O)c1ccc(Cl)cc1)C(=O)O (centres undefined) | -13.6% | -6.3 | -8.0 | 0.0 | i | 6.8%
SMILES | ATXN2 expr inh | D3 ag | D3 antag | IL1B secr inh | S2 tox | Integrin act MD
COC(=O)c1ccccc1N=Nc1c(N)[nH][nH]c1=O | -26.5% | 8.7 | -3.5 | -15.1 | u | -6.1%
O=[N+]([O-])c1cc(/C=N/n2cnnc2)ccc1N1CCCC1 | x | -4.8 | -4.1 | 10.1 | i | -43.8%
CC(C)OCCCNc1ncnc2c1[nH]c1ccccc12 | -23.1% | -2.0 | 32.8 | -93.0* | u | -52.1%
c1ccc2c(c1)ccn1c(Cc3ccsc3)c(C3CCCCC3)nc21 | 12.3% | -17.2 | -82.6* | 11.3 | u | x
COc1cccc(/C=C2\Sc3ccc(C(=O)NCc4cccnc4)cc3N(C)C2=O)c1 | 0.0% | -3.0 | -10.5 | -81.8* | i | -17.9%
CN(C)c1ccc(C=c2c3ccccc3n3c2c2c([n+]3C)CCCC2)cc1 | 8.91µM* | 4.9 | -14.9 | -110.8* | 22.4µM* | -52.6%
CC(C)(C)N=Cc1c(O)ccc2oc3c(c12)CCCC3 | -20.6% | -6.5 | -8.9 | 42.3 | i | 10.5%
CCCn1c(CC)nc([N+](=O)[O-])c1Sc1ccc(C)cc1 | 4.2% | -3.6 | -7.9 | -68.3* | i | -56.9%
Cc1ccc2c(c1)COc1c3ccc(C(=O)O)cc3nn1-2 | 7.94µM* | 14.3 | -2.8 | 3.8 | i | -3.0%
CN(C)c1ccc(/C=C2\SC(=O)N(CC(O)Cn3c4ccccc4c4ccccc43)C2=O)cc1 (centres undefined) | -8.3% | -4.1 | -12.6 | 6.8 | i | -16.1%
COc1cc(NC(=O)c2cc(Cl)c(OC)c(Cl)c2)ccc1NC(=O)c1cc2ccccc2o1 | 11.9% | -15.1 | x | x | i | x
COc1cccc(C(C(=O)NCc2ccco2)N(C(=O)Cn2nnc3ccccc32)C2CC2)c1OC (centres undefined) | 2.6% | 1.0 | -53.3* | 7.0 | i | 8.8%
COc1ccc(OC)c(N(C(=O)c2ccco2)C(C(=O)NC2CCCC2)c2ccc(N3CCOCC3)cc2)c1 (centres undefined) | 5.5% | 16.5 | 7.2 | -12.4 | i | 0.0%
Cc1cccc(CN2CCN(C3CN(C4CCCCC4)S(=O)(=O)C3)CC2)c1 (centres undefined) | -35.4% | -14.3 | -57.0* | -1.8 | i | x
CC1(N2CCCCC2)C(=O)c2ccccc2C1=O | -2.1% | 4.9 | 3.2 | 0.0 | i | 5.8%
COc1cc(OC)cc(C(=O)NC2CCN(CCCOc3ccccc3)CC2)c1 | u | -11.4 | -15.2 | -51.9* | i | -4.4%
CCN(CC)C(=O)Oc1ccc2ccccc2c1Br | 132.4% | -3.7 | -8.3 | -59.6* | i | -23.0%
CSCCC(NS(=O)(=O)c1cccs1)C(=O)Nc1ccc(C)c(Cl)c1 (centres undefined) | -13.4% | 1.0 | x | x | u | x
Cn1nc(C(=O)Nc2cccc(Cl)c2)cc1C(=O)Nc1cccc(Cl)c1 | -38.6% | 0.3 | 6.8 | -62.6* | u | 10.0%
COc1ccc(C(OC(=O)c2cccs2)C(=O)NCC2CCCO2)cc1 (centres undefined) | 6.7% | 7.8 | -7.7 | -58.5* | i | -0.3%
